Results filed as inconclusive are left out. Calls of active or inactive are those of the source. The calls were made as follows, unless noted: active = hit-call score of the fitted dose curve at least 0.9, where 1 is the maximum; inconclusive = response in the unintended direction; inactive = score below 0.9.
Assays:
[1] = ATG_TAL_CIS: Attagene CIS-FACTORIAL HepG2 Assay for human TAL Basal Promoter (AID 2282966; active = hit-call score of the fitted dose curve at least 0.9, where 1 is the maximum; inactive = score below 0.9;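 also: background control endpoint measuring basal TAL promoter reporter mRNA not a specific factor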); details: HepG2 Attagene cis-factorial TAL promoter reporter; actives raise or lower the signal
Summary of the method: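 RT-PCR plus capillary electrophoresis quantifies reporter mRNA induction in transiently transfected HepG2 cells after 24 h chemical treatment. DMSO serves as negative control and baseline for bidirectional fitting.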

[2] = ATG_TGFb_CIS: Attagene CIS-FACTORIAL HepG2 Assay for human Transforming Growth Factor (TGF) (AID 2282967; active = hit-call score of the fitted dose curve at least 0.9, where 1 is the maximum; inactive = score below 0.9); details: HepG2 Attagene CIS TGFb reporter, mRNA transcription; actives raise or lower the signal
Summary of the method: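 HepG2 cells transiently transfected with cis-promoter-driven multiple reporter units measure endogenous TF activity; reporter mRNA quantified at 24 h by RT-PCR, FAM labeling, HpaI digestion and capillary electrophoresis. Bidirectional fit vs DMSO.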

[3] = ATG_VDRE_CIS: Attagene CIS-FACTORIAL HepG2 Assay for human Vitamin D Receptor Element (VDRE) (AID 2282968; active = hit-call score of the fitted dose curve at least 0.9, where 1 is the maximum; inactive = score below 0.9); details: HepG2 VDRE cis-reporter transcription, actives raise or lower the signal
Summary of the method: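 Reporter mRNA induction, quantified by capillary electrophoresis of fluorescently labelled RT-PCR products, was read 24 h after dosing HepG2 cells carrying transiently transfected cis-regulated reporter units; gain or loss relative to DMSO.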

[4] = molecular target: Nuclear receptor subfamily 1 group I member 3 (Homo sapiens) (UniProt Q14994); assay: ATG_CAR_TRANS: Attagene TRANS-FACTORIAL HepG2 Assay for human Constitutive Androstane Receptor (CAR) (AID 2282969); details: HepG2 Attagene TRANS-FACTORIAL CAR reporter;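 also: activators raise reporter mRNA above DMSO so AC50 marks induction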
Sequence of Nuclear receptor subfamily 1 group I member 3 (Homo sapiens) (Q14994 whole entry, looked up, the tested form may be a part): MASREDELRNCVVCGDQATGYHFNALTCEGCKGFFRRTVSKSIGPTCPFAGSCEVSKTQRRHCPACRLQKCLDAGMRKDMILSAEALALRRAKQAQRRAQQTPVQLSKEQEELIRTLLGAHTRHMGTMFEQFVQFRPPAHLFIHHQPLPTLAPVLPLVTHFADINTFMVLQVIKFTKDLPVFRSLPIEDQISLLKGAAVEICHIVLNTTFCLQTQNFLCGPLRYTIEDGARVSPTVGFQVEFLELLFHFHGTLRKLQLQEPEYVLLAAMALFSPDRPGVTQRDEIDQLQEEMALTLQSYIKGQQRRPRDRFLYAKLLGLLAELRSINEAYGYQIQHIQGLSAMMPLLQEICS
Summary of the method: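 Readout is reporter mRNA induction, quantified by fluorescent primer extension and capillary electrophoresis after RT-PCR. Cells were HepG2 transiently carrying chimeric NR-Gal4 constructs with GAL4-UAS reporters, treated for 24 h; activity scored upward from DMSO.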

[5] = molecular target: X-box-binding protein 1 (Homo sapiens) (UniProt P17861); assay: ATG_Xbp1_CIS: Attagene CIS-FACTORIAL HepG2 Assay for human X-box Binding Protein 1 (XBP1) (AID 2282972; active = hit-call score of the fitted dose curve at least 0.9, where 1 is the maximum; inactive = score below 0.9); details: HepG2 XBP1 cis-element reporter, Attagene multiplex; actives raise or lower the signal
Sequence of X-box-binding protein 1 (Homo sapiens) (P17861 whole entry, looked up): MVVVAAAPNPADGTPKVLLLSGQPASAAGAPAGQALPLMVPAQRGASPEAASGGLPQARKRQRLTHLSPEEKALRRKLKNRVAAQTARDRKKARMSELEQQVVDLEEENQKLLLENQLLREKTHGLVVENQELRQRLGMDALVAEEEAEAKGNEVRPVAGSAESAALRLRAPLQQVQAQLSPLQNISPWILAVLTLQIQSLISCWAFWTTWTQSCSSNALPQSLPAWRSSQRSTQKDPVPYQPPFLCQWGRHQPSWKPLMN
Summary of the method: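 HepG2 cells transiently transfected with cis-regulated multiple reporter transcription units; endogenous transcription factor activity measured 24 hours after chemical dosing. Reporter mRNA quantified by RT-PCR, 6-FAM primer extension, HpaI digestion and capillary electrophoresis; bidirectional fitting versus DMSO.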

[6] = ATG_M_19_TRANS: Attagene TRANS-FACTORIAL HepG2 Assay for M19 Transcription Factor (Internal Marker) (AID 2282974); details: HepG2 Attagene TRANS-FACTORIAL M19 internal marker reporter
Summary of the method: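 HepG2 transiently transfected with GAL4-UAS multiplex reporter constructs, exposed 24 h; reporter RNA quantified by RT-PCR, 6-FAM labeling, HpaI digestion and capillary electrophoresis; internal background marker fitted upward versus DMSO.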

[7] = molecular target: Oxysterols receptor LXR-alpha (Homo sapiens) (UniProt Q13133); assay: ATG_LXRa_TRANS: Attagene TRANS-FACTORIAL HepG2 Assay for human Liver X Receptor alpha (LXRa) (AID 2282980); details: HepG2 Attagene TRANS reporter, LXRa transactivation
Sequence of Oxysterols receptor LXR-alpha (Homo sapiens) (Q13133 whole entry, looked up, the tested form may be a part): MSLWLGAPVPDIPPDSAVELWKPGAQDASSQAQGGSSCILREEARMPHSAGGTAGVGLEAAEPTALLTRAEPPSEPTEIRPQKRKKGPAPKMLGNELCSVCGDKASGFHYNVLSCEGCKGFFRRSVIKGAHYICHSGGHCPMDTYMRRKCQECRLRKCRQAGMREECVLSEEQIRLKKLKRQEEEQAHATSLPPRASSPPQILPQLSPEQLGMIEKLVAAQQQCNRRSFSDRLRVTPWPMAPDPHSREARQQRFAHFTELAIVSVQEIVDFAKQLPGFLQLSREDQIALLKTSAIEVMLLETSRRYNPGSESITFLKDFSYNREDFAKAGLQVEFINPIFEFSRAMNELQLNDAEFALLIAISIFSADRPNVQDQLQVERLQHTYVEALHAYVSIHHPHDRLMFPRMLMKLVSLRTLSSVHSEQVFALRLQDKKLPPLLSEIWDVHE
Summary of the method: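 Chemical-induced reporter mRNA measured by RT-PCR with fluorescent labelling and capillary electrophoresis after 24 h dosing of transiently transfected HepG2 cells expressing exogenous NR-Gal4 chimeras; increases scored against DMSO baseline.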

[8] = molecular target: Oxysterols receptor LXR-beta (Homo sapiens) (UniProt P55055); assay: ATG_LXRb_TRANS: Attagene TRANS-FACTORIAL HepG2 Assay for human Liver X Receptor beta (LXRb) (AID 2282981); details: HepG2 Attagene TRANS GAL4-LXRb reporter, mRNA
Summary of the method: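 Transient transfection HepG2 (multiplexed RTUs, GAL4-UAS); NR-Gal4 chimera; 24 h exposure; RNA → RT-PCR → 6-FAM primer extension → HpaI → CE; increase vs DMSO.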

[9] = ATG_M_32_TRANS: Attagene TRANS-FACTORIAL HepG2 Assay for M32 Transcription Factor (Internal Marker) (AID 2282984); details: HepG2 Attagene TRANS M32 internal marker reporter;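 also: transcript level of a background control reporter unit measured by RT-PCR and capillary electrophoresis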
Summary of the method: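 Measures reporter mRNA induction in human HepG2 liver cells after 24 h chemical treatment. Transcripts from transiently transfected GAL4-UAS reporter units are amplified, fluorescently labelled and sized by capillary electrophoresis; gain of signal relative to DMSO.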

[10] = molecular target: Transcriptional activator Myb (Homo sapiens) (UniProt P10242); assay: ATG_Myb_CIS: Attagene CIS-FACTORIAL HepG2 Assay for human Myeloblastosis (Myb) Proto-Oncogene Transcription Factor (AID 2282986; active = hit-call score of the fitted dose curve at least 0.9, where 1 is the maximum; inactive = score below 0.9); details: HepG2 Attagene CIS-FACTORIAL Myb reporter transcription; actives raise or lower the signal
Sequence of Transcriptional activator Myb (Homo sapiens) (P10242 whole entry, looked up): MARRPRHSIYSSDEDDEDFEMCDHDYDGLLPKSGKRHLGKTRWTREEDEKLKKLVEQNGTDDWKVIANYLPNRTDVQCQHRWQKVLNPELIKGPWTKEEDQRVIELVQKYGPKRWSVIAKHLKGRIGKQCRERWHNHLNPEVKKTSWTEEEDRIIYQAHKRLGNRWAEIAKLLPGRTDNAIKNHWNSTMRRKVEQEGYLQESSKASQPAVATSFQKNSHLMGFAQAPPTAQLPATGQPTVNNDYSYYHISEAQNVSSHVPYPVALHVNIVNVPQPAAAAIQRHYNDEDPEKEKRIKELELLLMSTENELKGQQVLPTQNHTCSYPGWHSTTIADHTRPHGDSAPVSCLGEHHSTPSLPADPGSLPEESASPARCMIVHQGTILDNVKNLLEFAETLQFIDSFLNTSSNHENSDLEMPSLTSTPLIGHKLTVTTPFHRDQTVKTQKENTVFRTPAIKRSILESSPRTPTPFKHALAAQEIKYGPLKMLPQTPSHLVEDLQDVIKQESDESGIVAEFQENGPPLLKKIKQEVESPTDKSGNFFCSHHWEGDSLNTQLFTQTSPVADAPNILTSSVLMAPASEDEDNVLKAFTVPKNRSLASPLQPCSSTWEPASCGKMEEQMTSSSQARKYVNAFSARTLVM
Summary of the method: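 Transiently transfected HepG2 cells carrying a multiplexed cis-promoter reporter set report endogenous Myb activity after 24 h compound exposure. Reporter mRNA is read by RT-PCR with capillary electrophoresis of fluorescent products, fitted bidirectionally against DMSO.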

[11] = molecular target: Nuclear respiratory factor 1 (Homo sapiens) (UniProt Q16656); assay: ATG_NRF1_CIS: Attagene CIS-FACTORIAL HepG2 Assay for human Nuclear Respiratory Factor 1 (NRF1) Orphan Gene (AID 2282987; active = hit-call score of the fitted dose curve at least 0.9, where 1 is the maximum; inactive = score below 0.9); details: HepG2 NRF1 cis-element reporter, Attagene multiplex; actives raise or lower the signal
Sequence of Nuclear respiratory factor 1 (Homo sapiens) (Q16656 whole entry, looked up): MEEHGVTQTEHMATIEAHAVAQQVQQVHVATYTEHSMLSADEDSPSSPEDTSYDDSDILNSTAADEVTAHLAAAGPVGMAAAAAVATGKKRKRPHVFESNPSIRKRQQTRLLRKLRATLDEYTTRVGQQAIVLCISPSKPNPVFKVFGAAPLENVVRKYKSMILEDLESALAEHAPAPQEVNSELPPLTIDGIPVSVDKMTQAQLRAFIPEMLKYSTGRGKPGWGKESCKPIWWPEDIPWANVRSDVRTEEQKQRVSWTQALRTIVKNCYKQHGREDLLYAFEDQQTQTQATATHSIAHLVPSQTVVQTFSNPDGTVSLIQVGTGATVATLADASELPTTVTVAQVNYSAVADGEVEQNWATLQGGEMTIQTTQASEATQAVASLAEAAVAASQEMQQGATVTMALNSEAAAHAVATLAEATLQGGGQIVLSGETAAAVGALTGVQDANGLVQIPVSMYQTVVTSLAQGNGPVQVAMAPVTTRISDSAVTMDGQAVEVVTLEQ
Summary of the method: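 HepG2 cells transiently transfected with multiple cis-regulated reporter units, exposed 24 h. Reporter mRNAs measured by RT-PCR, fluorescent labelling, HpaI digestion and capillary electrophoresis; bidirectional fitting against DMSO.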

[12] = molecular target: Glucocorticoid receptor (Homo sapiens) (UniProt P04150); assay: ATG_GR_TRANS: Attagene TRANS-FACTORIAL HepG2 Assay for human Glucocorticoid Receptor (GR) (AID 2282978); details: HepG2 Attagene TRANS GR reporter, mRNA transcription;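 also: activators score as hits since higher reporter transcript over DMSO is fitted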
Sequence of Glucocorticoid receptor (Homo sapiens) (P04150 whole entry, looked up, the tested form may be a part): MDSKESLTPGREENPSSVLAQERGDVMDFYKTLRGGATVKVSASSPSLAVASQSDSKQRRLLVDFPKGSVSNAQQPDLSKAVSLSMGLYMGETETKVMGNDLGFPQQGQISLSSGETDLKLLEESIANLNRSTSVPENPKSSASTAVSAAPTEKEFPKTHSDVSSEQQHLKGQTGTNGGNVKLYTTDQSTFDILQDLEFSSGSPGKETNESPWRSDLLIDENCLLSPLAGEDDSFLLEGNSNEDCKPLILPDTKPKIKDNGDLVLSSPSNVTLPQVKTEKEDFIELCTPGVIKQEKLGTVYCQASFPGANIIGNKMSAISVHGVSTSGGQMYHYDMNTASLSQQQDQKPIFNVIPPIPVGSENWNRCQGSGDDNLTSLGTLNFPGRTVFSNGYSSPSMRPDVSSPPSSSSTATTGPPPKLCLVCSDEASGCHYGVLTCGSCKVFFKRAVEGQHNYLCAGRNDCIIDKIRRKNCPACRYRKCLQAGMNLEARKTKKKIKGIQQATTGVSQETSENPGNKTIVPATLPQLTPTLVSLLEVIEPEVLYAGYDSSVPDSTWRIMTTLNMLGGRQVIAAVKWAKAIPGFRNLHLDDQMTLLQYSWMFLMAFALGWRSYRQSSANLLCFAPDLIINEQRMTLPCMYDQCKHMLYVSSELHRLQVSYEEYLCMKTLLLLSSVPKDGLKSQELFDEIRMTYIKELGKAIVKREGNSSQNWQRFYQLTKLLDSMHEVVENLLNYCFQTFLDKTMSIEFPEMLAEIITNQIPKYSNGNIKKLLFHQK
Summary of the method: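 HepG2 cells transiently transfected with GAL4-UAS reporter units and exogenous GR-Gal4 chimera, dosed 24 h. Reporter mRNA by RT-PCR, FAM labeling, HpaI digest and capillary electrophoresis; gain-of-signal fit versus DMSO.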

[13] = molecular target: Hepatocyte nuclear factor 4-alpha (Homo sapiens) (UniProt P41235); assay: ATG_HNF4a_TRANS: Attagene TRANS-FACTORIAL HepG2 Assay for human Hepatocyte Nuclear Factor 4 alpha (HNF4a) (AID 2282982); details: HepG2 HNF4a transactivation reporter, mRNA readout
Sequence of Hepatocyte nuclear factor 4-alpha (Homo sapiens) (P41235 whole entry, looked up, the tested form may be a part): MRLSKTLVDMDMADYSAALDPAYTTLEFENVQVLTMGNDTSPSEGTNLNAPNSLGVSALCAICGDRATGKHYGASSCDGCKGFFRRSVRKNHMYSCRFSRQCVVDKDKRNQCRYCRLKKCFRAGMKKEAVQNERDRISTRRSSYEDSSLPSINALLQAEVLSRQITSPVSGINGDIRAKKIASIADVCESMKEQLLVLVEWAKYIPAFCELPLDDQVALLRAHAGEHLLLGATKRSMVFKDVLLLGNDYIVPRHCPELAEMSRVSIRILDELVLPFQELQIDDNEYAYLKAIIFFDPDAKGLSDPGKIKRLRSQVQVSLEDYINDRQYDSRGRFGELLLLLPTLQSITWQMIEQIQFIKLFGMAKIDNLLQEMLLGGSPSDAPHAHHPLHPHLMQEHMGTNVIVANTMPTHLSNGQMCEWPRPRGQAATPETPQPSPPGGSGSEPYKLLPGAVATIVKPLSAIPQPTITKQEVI
Summary of the method: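 Readout is fluorescent reporter-transcript fragments resolved by capillary electrophoresis after RT-PCR from HepG2 cells dosed for 24 h. Cells carried transfected GAL4-UAS reporter constructs measuring exogenous NR-GAL4 chimera activity; DMSO served as baseline.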

[14] = ATG_M_06_TRANS: Attagene TRANS-FACTORIAL HepG2 Assay for M06 Transcription Factor (Internal Marker) (AID 2282983); details: HepG2 Attagene TRANS M06 internal marker reporter;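 also: reporter transcript level by RT-PCR then capillary electrophoresis fluorescence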
Summary of the method: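 Cells: HepG2, transient multi-reporter transfection. Exposure: 24 h. Detection: RT-PCR, 6-FAM labelling, HpaI digestion (2 h, 37 °C), capillary electrophoresis. Baseline: DMSO.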

[15] = molecular target: Nuclear receptor subfamily 4 group A member 2 (Homo sapiens) (UniProt P43354); assay: ATG_NURR1_TRANS: Attagene TRANS-FACTORIAL HepG2 Assay for human Nuclear Receptor Related Protein 1 (NURR1) (AID 2282985); details: HepG2 Attagene TRANS reporter, mRNA readout
Sequence of Nuclear receptor subfamily 4 group A member 2 (Homo sapiens) (P43354 whole entry, looked up, the tested form may be a part): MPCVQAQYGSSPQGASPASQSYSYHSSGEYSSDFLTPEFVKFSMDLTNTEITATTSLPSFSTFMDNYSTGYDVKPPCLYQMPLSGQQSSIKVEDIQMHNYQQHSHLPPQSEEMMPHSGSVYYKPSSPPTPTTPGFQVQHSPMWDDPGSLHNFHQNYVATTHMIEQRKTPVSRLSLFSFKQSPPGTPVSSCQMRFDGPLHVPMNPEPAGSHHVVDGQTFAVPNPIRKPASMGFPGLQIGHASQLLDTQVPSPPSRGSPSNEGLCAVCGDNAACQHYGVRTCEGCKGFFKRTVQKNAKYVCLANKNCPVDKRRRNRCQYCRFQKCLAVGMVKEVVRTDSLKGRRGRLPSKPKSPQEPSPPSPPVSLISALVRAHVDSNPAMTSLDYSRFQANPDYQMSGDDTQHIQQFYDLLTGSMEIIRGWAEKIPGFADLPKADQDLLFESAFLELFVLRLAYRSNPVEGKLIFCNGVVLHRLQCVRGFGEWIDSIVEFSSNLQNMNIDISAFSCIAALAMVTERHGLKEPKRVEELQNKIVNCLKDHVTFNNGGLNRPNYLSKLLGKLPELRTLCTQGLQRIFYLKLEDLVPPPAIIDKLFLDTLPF
Summary of the method: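 Transient transfection of HepG2, human liver cells, with multiple GAL4-UAS reporter transcription units. Cells dosed 24 h, RNA isolated, reverse-transcribed, PCR-amplified, FAM-labelled, HpaI-digested, sized by capillary electrophoresis. DMSO served as negative control.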

[16] = ATG_GAL4_TRANS: Attagene TRANS-FACTORIAL HepG2 Assay for GAL4 (Internal Marker) (AID 2282976); details: HepG2 Attagene TRANS GAL4 internal marker reporter
Summary of the method: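 In transfected human HepG2 liver cells dosed 24 h, GAL4 reporter mRNA serves as a baseline marker. Detection by RT-PCR with fluorescent capillary electrophoresis, activity fitted upward relative to DMSO.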

[17] = molecular target: Estrogen-related receptor gamma (Homo sapiens) (UniProt P62508); assay: ATG_ERRg_TRANS: Attagene TRANS-FACTORIAL HepG2 Assay for human Estrogen-Related Receptor gamma (ERRg) (AID 2282977); details: HepG2 Attagene TRANS reporter, ERRg transactivation;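 also: hits increase reporter signal over DMSO so potencies reflect activators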
Sequence of Estrogen-related receptor gamma (Homo sapiens) (P62508 whole entry, looked up, the tested form may be a part): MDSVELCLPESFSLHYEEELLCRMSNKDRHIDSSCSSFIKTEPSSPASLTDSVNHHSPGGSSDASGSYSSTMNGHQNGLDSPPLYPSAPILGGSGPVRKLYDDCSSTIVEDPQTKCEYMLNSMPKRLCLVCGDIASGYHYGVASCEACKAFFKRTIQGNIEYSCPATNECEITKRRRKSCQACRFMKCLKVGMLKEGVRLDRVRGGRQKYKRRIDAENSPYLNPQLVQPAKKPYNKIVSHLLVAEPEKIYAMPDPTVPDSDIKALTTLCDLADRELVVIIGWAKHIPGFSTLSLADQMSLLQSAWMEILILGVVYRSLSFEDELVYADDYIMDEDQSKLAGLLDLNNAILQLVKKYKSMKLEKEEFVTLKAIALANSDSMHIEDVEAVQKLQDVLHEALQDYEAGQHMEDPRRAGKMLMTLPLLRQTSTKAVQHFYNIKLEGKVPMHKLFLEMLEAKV
Summary of the method: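 HepG2 cells transiently transfected with multiplexed GAL4-UAS reporter units driven by chimeric NR-Gal4 proteins; 24 h exposure. Reporter mRNA quantified by RT-PCR, fluorescent labelling, HpaI digestion and capillary electrophoresis; gain of signal vs DMSO.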

[18] = molecular target: Bile acid receptor (Homo sapiens) (UniProt Q96RI1); assay: ATG_FXR_TRANS: Attagene TRANS-FACTORIAL HepG2 Assay for Farnesoid X Receptor (FXR) (AID 2282979); details: HepG2 Attagene TRANS FXR-GAL4 reporter transcription;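 also: hits raise reporter mRNA above DMSO so AC50 marks FXR activation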
Sequence of Bile acid receptor (Homo sapiens) (Q96RI1 whole entry, looked up, the tested form may be a part): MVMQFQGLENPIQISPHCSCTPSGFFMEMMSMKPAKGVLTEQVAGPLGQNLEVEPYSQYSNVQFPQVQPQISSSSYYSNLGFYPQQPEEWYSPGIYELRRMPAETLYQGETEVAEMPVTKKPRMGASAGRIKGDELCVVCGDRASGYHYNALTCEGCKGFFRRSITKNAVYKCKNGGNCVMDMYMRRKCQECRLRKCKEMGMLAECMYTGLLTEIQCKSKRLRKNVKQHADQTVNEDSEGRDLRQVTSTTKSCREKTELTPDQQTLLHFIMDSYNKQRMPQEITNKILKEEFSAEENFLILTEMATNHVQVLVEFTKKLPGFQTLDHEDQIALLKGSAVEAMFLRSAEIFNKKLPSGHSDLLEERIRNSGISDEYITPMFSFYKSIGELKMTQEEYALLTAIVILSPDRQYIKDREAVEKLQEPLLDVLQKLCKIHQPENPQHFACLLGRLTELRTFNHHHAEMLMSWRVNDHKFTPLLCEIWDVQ
Summary of the method: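 Reporter transcripts from transfected HepG2 cells were measured 24 h after dosing, using RT-PCR with capillary electrophoresis of 6-FAM-labelled fragments. The read-out reflects activity of exogenous FXR-Gal4 chimera on GAL4-UAS units, with induction relative to DMSO.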

Measured: AC50

Cc1ccc(O)c(C(C)(C)C)c1
active: [1] 181 µM | [3] 100 µM | [5] 142 µM | [10] 184 µM
inactive: [2] | [4] | [6] | [7] | [8] | [9] | [11]

O=C1CCCCCCCCCCOCCCCO1
not listed: [8] | [9] | [16] | [17] | [18]
inactive: all other assays above

Fc1c(F)c(F)c(Br)c(F)c1F
not listed: [7] | [9] | [12] | [13] | [16] | [17] | [18]
inactive: all other assays above

OCC(CO)(CO)COCC(CO)(CO)CO
not listed: [6] | [8] | [12] | [15] | [17] | [18]
inactive: all other assays above

COc1ccc(NC(=O)CC(C)=O)cc1
not listed: [8] | [10] | [12] | [17] | [18]
inactive: all other assays above

C=O
not listed: [8] | [12] | [14] | [18]
inactive: all other assays above

CCCC(C)C=O (configuration not stated)
not listed: [7] | [13] | [14] | [15] | [16]
inactive: all other assays above

CC(=O)Nc1ccc(C)cc1C
not listed: [7] | [8] | [10] | [12] | [14] | [15]
inactive: all other assays above

COc1cccc(OC)c1
not listed: [7] | [9] | [13] | [14] | [15] | [17] | [18]
inactive: all other assays above

CN(C)CCOCCN(C)C
not listed: [7] | [13] | [14] | [15] | [16]
inactive: all other assays above

CC(CCO)CCCC(C)(C)O (configuration not stated)
not listed: [13] | [15] | [17] | [18]
inactive: all other assays above
